Compound activity deposited in PubChem BioAssay by National Center for Advancing Translational Sciences (NCATS).
Methyltransferases: Primary Screen for Target Class Profiling of Small Molecule Inhibitors of Methyltransferases; purified enzyme, MTase-Glo SAH luminescence; active compounds read low; calls only at 40 µM; 25,000 compounds, 3.9% hits; call rule not given here
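Each enzyme was assayed with SAM and its substrate. SAH formation detected by MTase-Glo luminescence; single-point 40 uM screen[…].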
* marks the source's active call; other numbers are inactive results; i = inactive; + = active, no number; ! = repeats disagree. Only a selection was taken, and hits are over-represented in it overall. On the % scale 0 is the no-effect control and ±100 the full control effect.

SMILES	Methyltransferases
CC1(C(=O)NC2CCCCCCC2)Cc2ccccc2C(=O)N1C1CCCCCC1 (centres undefined)	i
CCCN1C(=O)c2c(C(=O)NCc3ccccc3OCC)ncn2CC1(C)C(=O)NCc1ccc(OC)cc1 (centres undefined)	i
O=c1ccc2ccc(O)c(O)c2o1	i
CCCN1C(=O)c2cc3occc3n2CC1(C)C(=O)NC1CCC(C)CC1 (centres undefined)	i
CC(C)n1nc(-c2ccc(NC(=O)Nc3cccc(C(F)(F)F)c3)cc2)c2c(N)ncnc21	+
Cc1ccc(N2C(=O)c3ccc(-c4ccco4)n3CC2(C)C(=O)NCc2ccc(Cl)cc2)c(C)c1 (centres undefined)	i
CC1(C)CC[C@]23CO[C@@]4(CCC5[C@@]6(C)CC[C@H](O[C@@H]7OC[C@H](O[C@@H]8O[C@H](CO)[C@@H](O)[C@H](O)[C@H]8O)[C@H](O)[C@H]7O[C@@H]7O[C@H](CO)[C@@H](O[C@@H]8O[C@H](CO)[C@@H](O)[C@H](O)[C@H]8O)[C@H](O)[C@H]7O)[C@@](C)(CO)C6CC[C@@]5(C)[C@]4(C)C[C@H]2OC2OCC(O)C(O)C2O)C3C1 (some centres undefined)	i
O=C(NC1CCCC1)C1c2ccccc2CC(=O)N1Cc1ccccc1 (centres undefined)	i
COc1ccc(C(O)C(C)OC2OC(CO)C(O)C(O)C2O)cc1 (centres undefined)	i
CCCn1c(=O)c2ccc(C(=O)NC3CCCC3)cc2n2c(=O)n(CC(=O)c3ccc(Cl)cc3)nc12	i
Cc1cc(Cn2cc3c4c(cccc42)[C@H](CC(C)C)N[C@H](C(=O)NC2CCCC2)C3)no1	i
Cc1ccc(NC(=O)Cn2c(=O)oc3cc(S(=O)(=O)NCc4ccccc4)ccc32)cc1C	i
CN1CCC[C@@H]1Cc1c[nH]c2ccc(CCS(=O)(=O)c3ccccc3)cc12	+!
CC1CCCCC1NC(=O)C1(C)Cn2c(nc3ccccc32)C(=O)N1Cc1ccccc1 (centres undefined)	i
O=C(c1ccc(-c2ccco2)cc1)N1CCOC(c2ccccc2)C1 (centres undefined)	i
CC1(C(=O)NC2CCCCCC2)Cn2c(ccc2-c2ccco2)C(=O)N1Cc1ccccc1F (centres undefined)	i
CCc1cccc(NC(=O)Cn2nc3n(C4CC4)c(=O)c4ccc(C(=O)NC(C)C)cc4n3c2=O)c1	i
Cn1c(=O)c(-c2c(Cl)cccc2Cl)cc2cnc(Nc3ccc(N4CCOCC4)cc3)nc21	i
CC/C=C\CCO[C@@H]1O[C@H](CO)[C@@H](O)[C@H](O)[C@H]1O	+
CCOC(=O)C1(CCOc2ccccc2)CCN(Cc2ccc(O)c(Cl)c2)CC1	i
COc1cc2nc(N3CCCCC3)nc(NC3CCN(Cc4ccccc4)CC3)c2cc1OC	+!
COc1cc2ncnc(Nc3ccc(F)c(Cl)c3)c2cc1OCCCN1CCOCC1	+
COc1cccc(C(=O)NC2CCN(c3cc(-c4cccs4)[nH]n3)CC2)c1OC	i
CCn1c(=O)n(CC)c2cc(S(=O)(=O)N3CCN(c4cccc(C)c4)C(C)C3)ccc21 (centres undefined)	i
O=C(CCCc1nnc2n3nc(-c4ccccc4)nc3c3ccccc3n12)NCc1ccc(Cl)cc1	i
SMILES	Methyltransferases
CC(C)(C)c1cc2n(n1)CC(C)(C(=O)NC1CCCCCC1)N(Cc1cccc(F)c1)C2=O (centres undefined)	i
COCCNCc1ccc(-c2cc3nccc(Oc4ccc(NC(=O)C5(C(=O)Nc6ccc(F)cc6)CC5)cc4F)c3s2)nc1	i
C=CC(=O)Nc1cccc(CN2C(=O)N(c3c(Cl)c(OC)cc(OC)c3Cl)Cc3cnc(NCCCCN(CC)CC)nc32)c1	+
OC[C@H]1O[C@@H](n2cnc3cncnc32)[C@H](O)[C@@H]1O	+
COc1ccc(N2C(=O)c3cc(-c4cccs4)nn3CC2(C)C(=O)NC2CCCCC2)cc1Cl (centres undefined)	i
CC(=O)O[C@H]1[C@H](OC(=O)C(C)C)[C@]2(C)OC3(CC[C@]2(C)[C@H]2CCC[C@]4(CO4)[C@]12C)COC(=O)C3 (some centres undefined)	i
Cc1cc(N2C(=O)c3ccc(-c4ccco4)n3CC2(C)C(=O)NC2CCCC2)ccc1Br (centres undefined)	i
Cc1ccc(N2C(=O)c3cc4occc4n3CC2(C)C(=O)NC2CCCC(C)C2C)cc1C (centres undefined)	i
COc1cccc(CN2C(=O)c3nc4ccccc4n3CC2(C)C(=O)NC2CCCC2)c1OC (centres undefined)	i
C=C1[C@H]2[C@H](O[C@@H]3O[C@H](COC(=O)/C=C/c4cc(OC)c(O)c(OC)c4)[C@@H](O)[C@H](O)[C@H]3O)OC=C(C(=O)O)[C@H]2C[C@@H]1O	+
CC(=O)Nc1ccc(Nc2nc3c(S(=O)(=O)c4ccc(C(C)C)cc4)nnn3c3ccccc23)cc1	i
COc1ccc(C)cc1NC(=O)CCC[C@@H]1[C@H]2CCCN3CCC[C@@H](CN1C)[C@@H]23	i
CCCn1c(=O)c2ccc(C(=O)NCC(C)C)cc2n2c(=O)n(CC(=O)Nc3cccc(CC)c3)nc12	i
CCCn1c(=O)c2ccc(C(=O)NC3CCCC3)cc2n2c(SCC(=O)Nc3cccc(C)c3)nnc12	i
NC(=O)c1cnc(-c2ccc(C3(N)CCC3)cc2)c(-c2ccccc2)c1	+
CC(C)n1nc(OC(C)(C)C(=O)Nc2ccccn2)c2cc(CN3CCOCC3)ccc21	i
COc1ccc(-c2cc(N3CCCC(NC(=O)c4cccc(C)c4)C3)n[nH]2)cc1 (centres undefined)	i
Cc1cccc(-c2n[nH]n3c2nc(=O)c2ccc(C(=O)N4CCN(c5cc(C)ccc5C)CC4)cc23)c1	i
CCOc1ccc(C(=O)Cn2nc3n(C(C)C)c(=O)c4ccc(C(=O)NC(C)CC)cc4n3c2=O)cc1 (centres undefined)	i
C[C@](N)(Cc1ccc(O)cc1)C(=O)O	i
CN1CCC(CNc2ccc3ncc(-c4cccc(OC(F)(F)F)c4)n3n2)CC1	+!
COc1ccccc1CNC(=O)C1c2c(n(C)c3ccccc23)SCC(=O)N1c1ccc(F)cc1 (centres undefined)	i
Cc1ccccc1N1C(=O)c2cc(-c3cccs3)nn2CC1(C)C(=O)NC1CCCCCC1 (centres undefined)	i
Cc1ccc(NC(=O)N2CCn3cccc3C2C)cc1 (centres undefined)	i
Cc1ccccc1CN1C(=O)c2cc3sccc3n2CC1(C)C(=O)NC1CCCCCCC1 (centres undefined)	i
CCCN1C(=O)c2cc(C(=O)NCCN(C)C)nn2CC1(C)C(=O)NC1CCCC1 (centres undefined)	i
CCCCNC(=O)c1cc2n(n1)CC(C)(C(=O)NC1CCCC1)N(CCC)C2=O (centres undefined)	i
COc1ccc(CN2C(=O)c3cc4ccccc4n3CC2(C)C(=O)NCc2ccccc2)cc1OC (centres undefined)	+
C=Cc1cc2oc(-c3ccc(O)c(F)c3)nc2cc1O	+
